Compound activity: PubChem, several laboratories
TIM10 inh: growth inhibitors of TIM10 yeast strain. S. cerevisiae TIM10 strain growth, BacTiter-Glo luminescence, 24 h. inhibition, % at 10 µM. 1.4% of 330,000 active;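 active = inhibition of 40% or more at the single tested concentration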;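 note: wild-type TIM10 isogenic control strain grown at permissive 25 °C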
tim10-1 inh: inhibits growth of tim10-1 mutant yeast; S. cerevisiae tim10-1 ts strain growth, BacTiter-Glo, 24 h; inhibition, % at 20 µM; 2.2% of 330,000 active;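 active = inhibition of at least 40%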;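 note: mutant grown at 25 °C; 0% = DMSO wells with yeast and 100% = wells holding no yeast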
PfHsp90 set2: inhibits growth of yeast expressing Plasmodium falciparum Hsp90; S. cerevisiae expressing PfHsp90, BacTiter-Glo ATP, 48 h; yeast lacking PDR1 and PDR3 efflux regulators; inhibition, % at 9.4 µM; 0.32% of 310,000 active; AID 504621;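 active = every replicate shows inhibition above about 80%, whatever the replicate mean, limit read from the data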;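 note: 0% = DMSO neutral controls and 100% = 20 µM radicicol positive controls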
tim23-1 inh: tim23-1 yeast growth inhibition | AID 463212 | S. cerevisiae tim23-1 growth, BacTiter-Glo luminescence, 24 h | inhibition, % at 20 µM | 1.3% of 330,000 active;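 active = growth inhibition of the mutant yeast at or above 50%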;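 note: temperature-sensitive mutant grown at 25 °C; plate controls were DMSO-treated mutant yeast for no effect and medium wells lacking yeast for full effect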
Mot1-301 SUMO: blocks SUMOylation pathway, rescuing yeast Mot1-301 growth; S. cerevisiae Mot1-301 growth rescue, ATP luminescence, 38.5C; percent above DMSO median, 100 means doubled; growth rescue, % at 18.8 µM; 1% of 320,000 active; AID 2716;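 active = every valid replicate shows activation above 250% relative to neutral control wells; inactive = the rest, any valid replicate at or below 250%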;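 note: OY570 slx delta 5 strain wells were the positive control but not used for scaling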
tim10 confirm: TIM10 yeast growth inhibition, confirmed. inhibition, % at 10 µM. shares compounds with TIM10 inh. S. cerevisiae tim10 strain growth, BacTiter-Glo luminescence, 24 h. 63% of 4,600 active. AID 463215;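 active = inhibition of yeast growth at or above a set limit in either of two replicates at 10 µM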;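 note: this counterscreen used the strain with wild-type TIM10; 0% = yeast with DMSO and 100% = medium wells lacking yeast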
* marks the source's active call; other numbers are inactive results; x = no result shown. In the library only some 4.4% were active in any assay of this set; here they are far more common.

SMILES	TIM10 inh	tim10-1 inh	PfHsp90 set2	tim23-1 inh	Mot1-301 SUMO	tim10 confirm
CC1CCCCN1Cc1c(O)ccc2c(=O)c(-c3nc4ccccc4s3)c(N)oc12 (stereo unspecified)	42*	22	-10	46	68	25
COc1ccc(NC2=C(c3ccc(OC)cc3)C(=O)c3ccccc32)cc1	29	23	20	13	9	x
CCOCC(=O)Nc1nc2ccccc2s1	-3	-23	-21	25	-1	x
Cc1cc(C)cc(C(=O)NC(=S)Nc2ccc(Cc3ccncc3)cc2)c1	47*	19	20	34	58	9
COc1ccc2nc(Sc3c([N+](=O)[O-])nc(C)n3Cc3ccccc3)[nH]c2c1	33	33	x	32	21	x
CCOC(=O)Cc1csc(NC(=S)NC(=O)c2ccccc2Br)n1	42*	34	-9	36	15	-7
O=C(CS(=O)(=O)c1ccc(Cl)cc1)Nc1nnc(-c2cccs2)o1	-4	19	-7	9	6	x
N#Cc1ccc(C(=O)N(Cc2ccco2)c2c(N)n(Cc3ccccc3)c(=O)[nH]c2=O)cc1	10	13	x	39	x	x
Cc1ccc(NCCC(=O)c2cccc([N+](=O)[O-])c2)c(C)c1	-4	37	-2	23	62	x
NC(=O)C1CCCN(C(=O)CCC(=O)c2cccs2)C1 (stereo unspecified)	0	-12	x	-4	9	x
O=C(NC1CCc2ccccc21)c1cc(COc2ccc(F)cc2Cl)on1 (stereo unspecified)	68*	12	17	15	11	-1
Cc1ccc(CSC2=Nc3ccccc3C3=NC(=O)CN23)cc1	14	-35	19	36	-2	x
COc1nc(Nc2cccc([N+](=O)[O-])c2)nc(OC)n1	-9	-12	-20	-18	209	x
O=C(NC1CCCC1)c1cc(COc2ccc3ncccc3c2)on1	-7	-13	-10	-1	267	x
O=C(Nc1cccc(Cl)c1)c1ccc2ncsc2c1	50*	25	13	31	1	45*
O=c1oc2ccccc2c(Nc2cccc3ccccc23)c1[N+](=O)[O-]	49*	31	1	39	15	36*
Cc1c(C(=O)N2CC(C)OC(C)C2)sc2nc(-c3ccc(F)cc3)cn12 (stereo unspecified)	-1	30	29	12	-8	x
CCn1c(O)c(C=NCc2cccs2)c(=O)n(CC)c1=S	42*	39	-26	43	8	7
CCCCCOC(=O)c1ccc(NC(=O)c2ccco2)cc1	41*	15	x	29	-1	17
Cc1ccc(S(=O)(=O)N(C)CC(=O)NCCCn2ccnc2)cc1	3	7	5	2	13	x
Cc1[nH]c2ccccc2c1/C=N/Nc1nc(Nc2ccccc2)nc(N2CCOCC2)n1	52*	24	-19	18	49	35*
CC(=O)c1c(C(C)=O)c(C)n(NC(=O)c2cccnc2)c1C	89*	9	8	14	-7	7
O=C(N/N=C/c1ccccn1)c1cc(-c2ccc3ccccc3c2)n[nH]1	60*	27	-15	40	0	-23
Cc1ccc(S(=O)(=O)Nc2ccc3c(c2)OCCO3)c(C)c1NS(C)(=O)=O	-12	9	-35	9	28	x
Cc1ccc(C)c(-n2[nH]c3c4c(ccc3c2=O)C(=O)c2ccccc2C4=O)c1	53*	26	12	46	-25	73*
SMILES	TIM10 inh	tim10-1 inh	PfHsp90 set2	tim23-1 inh	Mot1-301 SUMO	tim10 confirm
N/C(=N\OC(=O)c1cccc(Br)c1)c1ccccn1	59*	33	20	47	7	42*
CCCCNc1nc(Cl)nc(Nc2ccc(C)cc2)n1	7	12	x	1	4	x
COc1cccc2cc(-c3n[nH]c(=S)n3C)oc12	42*	38	-1	28	-16	20
COC(=O)Cc1ccc(NC(=S)NCCSc2ccc(C)cc2)cc1	55*	39	8	13	16	35*
O=C(CN(c1cccc(Cl)c1)S(=O)(=O)c1ccc(Cl)cc1)NCc1ccccn1	3	19	-4	23	29	x
CCOc1cc(/C=C2/C(=O)ON=C2C)ccc1OCc1ccc(F)cc1	43*	40	-42	46	-14	25
